In PubChem BioAssay (NCATS):
Results filed as inconclusive are left out. Calls of active or inactive are those of the source. Calls follow the shape of the dose curve; as a rule, active = well fitted curve in the direction sought with a large enough effect; inconclusive = small, poorly fitted or top-dose-only effect, or another doubt; inactive = no such curve, though single readings can be large; an effect the other way counts as inactive or inconclusive.

How the values were obtained:
CRL-7250 = normal cell line; assay: Cytotoxic Profiling of Annotated Libraries Using Quantitative High-Throughput Screening (AID 1296008); details: Five cell lines viability, CellTiter-Glo ATP luminescence, 48-72 h; max response: hits give low values; also: nearly all actives have a fitted effect of over 60% in size; also: potency is read from the fitted curve at half-maximal effect; as to max response: % is scaled to controls: 0 for no effect and ±100 for the full control effect
Procedure, shortened: (§1)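 Cytotoxicity was measured as CellTiter-Glo ATP luminescence, read after 10 min at room temperature. Compound treatment of the cells lasted 48 or 72 hr at 37 degrees Celsius in a qHTS format.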

HEK293 = assay: as above; details: Five cell lines viability, CellTiter-Glo ATP luminescence, 48-72 h; max response: hits give low values
Procedure, shortened: as §1

HaCat = assay: as above; details: Five cell lines viability, CellTiter-Glo ATP luminescence, 48-72 h; max response: hits give low values
Procedure, shortened: as §1

KB-3-1 = assay: as above; details: Five cell lines viability, CellTiter-Glo ATP luminescence, 48-72 h; max response: hits give low values
Procedure, shortened: as §1

NIH3T3 [1] = assay: as above; details: Five cell lines viability, CellTiter-Glo ATP luminescence, 48-72 h; max response: hits give low values
Procedure, shortened: as §1

NIH3T3 [2] = assay: qHTS assay to identify novel small-molecules to repurpose for Merkel cell carcinoma treatment (AID 1296009); details: MCC and control cell lines, CellTiter-Glo viability, 72 h; at 44.8 µM (top of the series) unless noted; also: nearly all actives have a fitted effect of over 60% in size
Procedure, shortened: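 Cell viability measured by CellTiter-Glo following 72 hr compound treatment at 37 degree celsius, with NPC and MIPE libraries tested in 8- and 11-point concentration series.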

C33A = assay: Primary qHTS to identify gynecologic anti-cancer compounds using libraries of approved drugs and bioactive compounds (AID 1345084); details: Gynecologic cancer cell panel viability, ATPlite luminescence, 48 h; series mostly up to 57.5 µM; also: % is scaled to controls: 0 for no effect and ±100 for the full control effect; nearly all actives have a fitted effect of over 55% in size
Procedure, shortened: (§2)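 Cytotoxicity screen measuring ATP content by luciferase luminescence. Each compound is applied at five concentrations for 48 h at 37 C with 5% CO2.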

CAOV3 = assay: as above; details: Gynecologic cancer cell panel viability, ATPlite luminescence, 48 h; series mostly up to 57.5 µM
Procedure, shortened: as §2

CASKI = assay: as above; details: Gynecologic cancer cell panel viability, ATPlite luminescence, 48 h; series mostly up to 57.5 µM
Procedure, shortened: as §2

Es-2 = assay: as above; details: Gynecologic cancer cell panel viability, ATPlite luminescence, 48 h; series mostly up to 57.5 µM
Procedure, shortened: as §2

HeLa = assay: as above; details: Gynecologic cancer cell panel viability, ATPlite luminescence, 48 h; series mostly up to 57.5 µM
Procedure, shortened: as §2

Hek293T = assay: as above; details: Gynecologic cancer cell panel viability, ATPlite luminescence, 48 h, control line for the selectivity index; series mostly up to 57.5 µM
Procedure, shortened: as §2

OV90 = assay: as above; details: Gynecologic cancer cell panel viability, ATPlite luminescence, 48 h; series mostly up to 57.5 µM
Procedure, shortened: as §2

PA-1 = assay: as above; details: Gynecologic cancer cell panel viability, ATPlite luminescence, 48 h; series mostly up to 57.5 µM
Procedure, shortened: as §2

JEG-3 = assay: as above; details: Gynecologic cancer cell panel viability, ATPlite luminescence, 48 h; series mostly up to 57.5 µM
Procedure, shortened: as §2

COc1ccc([C@H]2OC[C@H]3[C@@H]2CO[C@@H]3c2ccc(O[C@@H]3O[C@H](CO)C(O)[C@H](O)[C@H]3O)c(OC)c2)cc1OC (stereo partly drawn)
inactive: max response (CRL-7250) -2.87% | max response (HEK293) 1.89% | max response (HaCat) -9.63% | max response (KB-3-1) -3.78% | outcome (NIH3T3 [1]) | outcome (NIH3T3 [2]) inactive [at 17.4 µM] | Potency (C33A) | Potency (CAOV3) | outcome (CASKI) | Potency (Es-2) | Potency (HeLa) | Potency (Hek293T) | Potency (OV90) | Potency (PA-1)

Cc1occc1C(=O)n1ccnc1
inactive: max response (CRL-7250) -1.62% | max response (HEK293) 0.475% | max response (HaCat) 4.32% | max response (KB-3-1) 0.152% | outcome (NIH3T3 [1]) | outcome (NIH3T3 [2]) | Potency (C33A) | Potency (CAOV3) | outcome (CASKI) | Potency (Es-2) | Potency (HeLa) | Potency (Hek293T) | Potency (JEG-3) | Potency (OV90) | Potency (PA-1)

Cc1cn2cc(CC(=O)N3CCC4(CC3)CN(Cc3ccc(-n5nccn5)cc3Cl)C4)nc2s1
active: Potency (HEK293) 16.4 µM
inactive: max response (CRL-7250) 2.68% | max response (HaCat) 2.32% | max response (KB-3-1) 0.0455% | outcome (NIH3T3 [1]) | outcome (NIH3T3 [2]) | Potency (C33A) | Potency (CAOV3) | outcome (CASKI) | Potency (Es-2) | Potency (HeLa) | Potency (Hek293T) | Potency (JEG-3) | Potency (OV90) | Potency (PA-1)

CC(C)=CC1C[C@](C)(O)[C@@H]2[C@H]3CCC4[C@@]5(C)CC[C@H](O[C@@H]6OC[C@H](O)[C@H](O[C@@H]7O[C@H](CO[C@@H]8O[C@H](CO)[C@@H](O)[C@H](O)[C@H]8O)[C@@H](O)[C@H](O)[C@H]7O)[C@H]6O[C@@H]6O[C@@H](C)[C@H](O)[C@@H](O)[C@H]6O)C(C)(C)[C@@H]5CC[C@@]4(C)[C@@]34CO[C@@]2(C4)O1 (stereo partly drawn)
inactive: max response (CRL-7250) -1.09% | max response (HEK293) -3.55% | max response (HaCat) 4.88% | outcome (KB-3-1) | outcome (NIH3T3 [1]) | outcome (NIH3T3 [2]) inactive [at 9.27 µM] | activity change, negative = cytotoxicity (C33A) 25.2% [at 11.6 µM] | activity change, negative = cytotoxicity (CAOV3) 4.48% [at 11.6 µM] | activity change, negative = cytotoxicity (CASKI) 12.3% [at 11.6 µM] | activity change, negative = cytotoxicity (Es-2) 11.4% [at 11.6 µM] | activity change, negative = cytotoxicity (HeLa) 6.98% [at 11.6 µM] | activity change, negative = cytotoxicity (Hek293T) -1.62% [at 11.6 µM] | activity change, negative = cytotoxicity (JEG-3) 8.28% [at 11.6 µM] | activity change, negative = cytotoxicity (OV90) 5% [at 11.6 µM] | activity change, negative = cytotoxicity (PA-1) 0.967% [at 11.6 µM]

CN1C(=O)N(c2cc(Cl)cc(Cl)c2)C(=O)[C@@]1(C)Cc1ccc(Br)cc1
inactive: max response (CRL-7250) -11.1% | max response (HEK293) -15.8% | max response (HaCat) -27.7% | max response (KB-3-1) 3.14% | outcome (NIH3T3 [1]) | outcome (NIH3T3 [2]) | Potency (C33A) | Potency (CAOV3) | outcome (CASKI) | Potency (Es-2) | Potency (HeLa) | Potency (Hek293T) | Potency (JEG-3) | Potency (OV90) | Potency (PA-1)

C/C=C/C=C/C=C/C(=O)O[C@@H]1C=C(CO)[C@](O)(CO)[C@@]2(C)CCCC(C)(C)[C@H]12
active: Potency (HEK293) 12.8 µM
inactive: max response (CRL-7250) -5.67% | max response (HaCat) -1.12% | outcome (KB-3-1) | outcome (NIH3T3 [1]) | outcome (NIH3T3 [2]) | Potency (C33A) | Potency (CAOV3) | outcome (CASKI) | Potency (Es-2) | Potency (HeLa) | Potency (Hek293T) | Potency (JEG-3) | Potency (OV90) | Potency (PA-1)

CC(=O)[C@@H]1C[C@H](C(C)(C)O[C@@H]2O[C@H](CO)[C@@H](O)[C@H](O)[C@H]2O)CC[C@@]2(CO)OC(=O)C[C@@H]12
inactive: max response (CRL-7250) -8.92% | max response (HEK293) 0.131% | max response (HaCat) 4.13% | max response (KB-3-1) 1.24% | outcome (NIH3T3 [1]) | outcome (NIH3T3 [2]) inactive [at 17.4 µM] | Potency (C33A) | Potency (CAOV3) | outcome (CASKI) | Potency (Es-2) | Potency (HeLa) | Potency (Hek293T) | Potency (JEG-3) | Potency (OV90) | Potency (PA-1)

CC(C)=CCC(O)[C@](C)(O)C1[C@H](O)C[C@@]2(C)C3CC=C4C(C[C@H](O)[C@@H](O[C@@H]5O[C@H](CO)[C@@H](O)[C@H](O)[C@H]5O)C4(C)C)[C@]3(C)C(=O)C[C@]12C (stereo partly drawn)
inactive: max response (CRL-7250) 4.58% | max response (HEK293) -6.78% | max response (HaCat) -8.01% | outcome (KB-3-1) | outcome (NIH3T3 [1]) | outcome (NIH3T3 [2]) inactive [at 17.4 µM] | Potency (C33A) | Potency (CAOV3) | outcome (CASKI) | Potency (Es-2) | Potency (HeLa) | Potency (Hek293T) | Potency (JEG-3) | Potency (OV90) | Potency (PA-1)

O=C(O)c1ccnc2cc(C(OCC3CCC(F)(F)CC3)c3ccccc3Cl)[nH]c12 (stereo not drawn)
inactive: max response (CRL-7250) 2.57% | max response (HEK293) 4.55% | max response (HaCat) -20.6% | max response (KB-3-1) 8.39% | outcome (NIH3T3 [1]) | outcome (NIH3T3 [2]) | Potency (C33A) | Potency (CAOV3) | outcome (CASKI) | Potency (Es-2) | Potency (Hek293T) | Potency (JEG-3) | Potency (OV90) | Potency (PA-1)

CC(C)CC(=O)OC[C@@]1(O)C[C@@]23CC[C@H]4[C@@](C)(CCC[C@@]4(C)C(=O)O)[C@@H]2CC[C@@H]1C3
inactive: outcome (CRL-7250) | max response (HEK293) 1.06% | max response (HaCat) -4.56% | max response (KB-3-1) 4.98% | outcome (NIH3T3 [1]) | outcome (NIH3T3 [2]) inactive [at 17.4 µM] | Potency (C33A) | Potency (CAOV3) | outcome (CASKI) | Potency (Es-2) | Potency (HeLa) | Potency (Hek293T) | Potency (JEG-3) | Potency (OV90) | Potency (PA-1)

CN(C)CC(c1ccc(O)cc1)C1(O)CCCCC1 (stereo not drawn)
inactive: max response (CRL-7250) 2.79% | max response (HEK293) 2.78% | max response (HaCat) -0.565% | outcome (KB-3-1) | outcome (NIH3T3 [1]) | outcome (NIH3T3 [2]) | Potency (C33A) | Potency (CAOV3) | outcome (CASKI) | Potency (Es-2) | Potency (HeLa) | Potency (Hek293T) | Potency (JEG-3) | Potency (OV90) | Potency (PA-1)
